Reference: PubChem BioAssay

experiment: JC-1 mitochondrial signal, unstimulated myeloma cells – cell-based, JC-1 fluorescence, RPMI8226, 24 h, 100 nL compound, profiling panel (AID 1169); conditions: JC-1 mitochondrial potential fluorescence, higher = more signal
Note: test concentration not given here.

| SMILES | z-score |
| --- | --- |
| NC(=O)NCC#Cc1ccc2c(c1)[C@]1(C(=O)N2)[C@H](c2ccc(OCCO)cc2)N2[C@H](c3ccccc3)[C@H](c3ccccc3)OC(=O)[C@H]2[C@@H]1C(=O)N1CCCCCCC1 | -0.638 |
| O=C1C[C@@](C(=O)O)(c2ccc([N+](=O)[O-])cc2)[C@@H](c2ccc(CO)cc2)N1CC12CC3CC(CC(C3)C1)C2 | -0.15 |
| O=C1C[C@@](C(=O)NCc2ccccc2)(c2ccc([N+](=O)[O-])cc2)[C@@H](c2ccc(CO)cc2I)N1C1CCCCC1 | -0.572 |
| COc1cccc(C[C@H]2C[C@@H](CO[Si](C(C)C)(C(C)C)C(C)C)N3C(=O)[C@]4(C(C)=O)O[C@]23[C@H]2C(=O)N(C)C(=O)[C@H]24)c1 | -1.05 |
| COCC(=C=CC[C@@H](O)c1ccccc1OCCO)C[C@@H](O)COCc1ccccc1 | -0.719 |
| COC(=O)C(CC#Cc1ccc2c(c1)[C@]1(C(=O)N2)[C@H](C(=O)N2CCc3cc(OC)c(OC)cc3C2)[C@H]2C(=O)O[C@H](c3ccccc3)[C@H](c3ccccc3)N2[C@@H]1c1ccc(O)cc1)C(=O)OC | -0.606 |
| CN1C(=O)C2C=CC(C(O)COCc3ccccc3)N(Nc3ccccc3)C2C1=O (configuration not stated) | -0.0145 |
| Cc1ccccc1C(O)C1C=CC2C(=O)N(Cc3ccccc3)C(=O)C2N1n1cnnc1 (configuration not stated) | -0.0549 |

experiment: JC-1 mitochondrial signal, unstimulated MM1S myeloma – cell-based, JC-1 fluorescence, 24 h, 100 nL compound, profiling panel (AID 1170); conditions: MM1S mitochondrial potential, higher = more signal

| SMILES | z-score |
| --- | --- |
| Cc1cc(C)c(C(O)C2C=CC3C(=O)N(c4ccccc4)C(=O)C3N2Nc2ccccc2)c(C)c1 (configuration not stated) | -0.425 |
| O=C1O[C@H](c2ccccc2)[C@H](c2ccccc2)N2[C@H]1[C@@H](C(=O)N1CCN(c3ncccn3)CC1)[C@]1(C(=O)Nc3ccc(C#CCCO)cc31)[C@H]2c1ccc(OCCO)cc1 | -0.386 |
| O=C1CSC(c2cccc([N+](=O)[O-])c2)N1c1ccccc1 (configuration not stated) | -0.779 |
| COC(=O)C(CC#Cc1ccc2c(c1)[C@]1(C(=O)N2)[C@H](c2ccc(O)cc2)N2[C@H](c3ccccc3)[C@H](c3ccccc3)OC(=O)[C@H]2[C@@H]1C(=O)O)C(=O)OC | 0.412 |
| COCCCNC(=O)[C@@]1(Cc2ccccc2I)c2ccccc2C(=O)N(Cc2ccccc2Cl)[C@H]1c1ccc(CO)cc1 | 0.148 |
| COC(=O)[C@]1(Cc2ccccc2CN=[N+]=[N-])N=C(c2ccc(OCCCO)cc2)O[C@@H]1c1ccccc1 | -2.7 |
| CN(C)CCCCCCNC(=O)[C@@H]1C[C@@H]2C(=O)NCC(=O)N2[C@@H]1c1ccc(O)cc1 | 0.216 |
| COC(=O)c1ccc(OC)c(/C=C\CC(CCc2ccccc2)OC(=O)c2ccncc2)c1 (configuration not stated) | 0.256 |
| CCOC(=O)C[C@H]1[C@H](OC(=O)Cc2ccc3c(c2)OCO3)[C@@H](NC(=O)c2ccccc2)c2cc(OCCCO)ccc2N1C(=O)c1ccc2ccccc2n1 | -0.178 |
| CCCNC(=O)[C@@]1(Sc2ccc(C)cc2)CC(=O)N(Cc2ccccc2)[C@@H]1c1ccc(CO)cc1I | -1.89 |
| CC1(C)[C@@H]2CC(C(O)C3C=CC4C(=O)N(c5ccccc5)C(=O)C4N3Nc3ccccc3F)=C[C@@H]1C2 (some centres not stated) | -1.41 |
| COc1ccc(C#Cc2ccc3c(c2)[C@]2(C(=O)N3)[C@H](C(N)=O)[C@H]3C(=O)O[C@H](c4ccccc4)[C@H](c4ccccc4)N3[C@@H]2c2ccc(O)cc2)cc1 | -2.28 |
| COc1ccc([Si](C)(C)[C@@H]2[C@@H](CCO)O[C@]3(C(=O)N(Cc4ccc(N5C(=O)c6ccccc6Oc6ccccc65)cc4)c4ccccc43)[C@H]2C)cc1 | -1.68 |
| NC(=O)NCC#Cc1ccc2c(c1)[C@]1(C(=O)N2)[C@H](c2ccc(O)cc2)N2[C@H](c3ccccc3)[C@H](c3ccccc3)OC(=O)[C@H]2[C@@H]1C(=O)NC[C@H](O)c1ccccc1 | 0.481 |
| CO[C@H]1O[C@H](CO)[C@@H](OC(=O)c2ccc(Br)cc2)[C@@H]2OC(=O)[C@H](Cc3cccc(Br)c3)C/C=C/C[C@@H](Cc3cccc(Br)c3)C(=O)O[C@@H]12 | -0.698 |
| CO[C@H]1O[C@H](CO)[C@@H](OC(=O)Nc2cccc(F)c2)[C@H](OC(=O)Nc2ccc3c(c2)OCO3)[C@H]1OC(=O)Nc1ccc2c(c1)OCO2 | -0.0179 |
| CC(C)C[C@H]1NC(=O)[C@H](C)NC(=O)[C@@]23C(=O)N[C@@H](Cc4ccccc4)C2[C@H](C)[C@@]2(C)O[C@H]2C3/C=C/C/C=C\CNC1=O (some centres not stated) | 1.34 |
| Cc1ccc(C(C)CC(O)C2C=CC3C(=O)N(Cc4ccccc4)C(=O)C3N2n2cnnc2)o1 (configuration not stated) | 1.24 |
| COCCCNC(=O)[C@@]1(Cc2ccccc2)COC(c2ccc(OCCCO)cc2)=N1 | -0.693 |
